# According to PubChem BioAssay (NCI):
# Compounds without any hit were thinned out: in the full panel of roughly 83,000, 20% have a hit.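 Assay: single dose, 48 h. Readout: percent growth (0 = no net growth; negative = cell death). Active: <10.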 Unmarked numbers belong to inactive results. Activity calls are given as the source filed them.
# System: HL-60(TB) leukemia
# Test: NCI-60 one-dose screen, 48 h (100 = growth as untreated, 0 = no growth, -100 = all killed)
# Details: 10 µM unless noted
row,SMILES,growth
1,COc1ccc(-c2[nH]c3ccccc3c2/C=C(\C#N)S(=O)(=O)c2ccccc2)cc1,-28.4% (active)
2,CC(=O)n1cc(-c2c[nH]c3ccccc23)c(-c2ccc(Cl)cc2)n1,135%
3,COc1ccc(Oc2ccc(/C=C/C(=O)c3ccc(OC)c(OC)c3)cc2)cc1,-61.4% (active)
4,C=CCC(CCC(CC=C)C(=O)OCC)C(=O)OCC (stereo not given),99.8%
5,COc1ccc(C/C(C)=C(/c2ccc(OCCN(C)C)cc2)c2ccc(OC(=O)NCc3ccccc3)cc2)cc1,45.1%
6,CCC(C)(c1ccc(O)c(C)c1)c1ccc(O)c(C)c1,128%
7,COc1ccc(/C=C/C(=O)c2ccc(NC(=O)c3cc4cc5ccccc5nc4s3)cc2)cc1OC,92.5%
8,COc1ccc2[nH]c3nc4cnccc4cc3c2c1,108%
9,C[C@@H](C[C@H](CCOCc1cccnc1)c1ccccc1)c1cc2ccccc2o1,98%
10,COc1ccc(-c2nc(-c3nc4ccc(OC)cc4[nH]3)c3ccccn23)cc1,52.1%
11,COc1ccc(NC(=O)c2sc3nc(C)c(C(=O)CCc4cccc(OC)c4)cc3c2N)cc1,34.6%
12,O=C1/C(=C/c2cccs2)CCC/C1=C\c1cccs1,93.8%
13,Nc1c(Br)cc2c(c1Br)Cc1cc(Cl)ccc1-2,100%
14,COc1c(Cl)cc(Cl)cc1Cl,98.7%
15,Clc1ccc2c(c1)C(Br)c1cc(Cl)cc(Cl)c1-2 (stereo not given),81.3%
16,COc1c(B(O)O)cc(F)cc1-c1nc2ccc3[nH]ncc3c2c2c1CCCC2,-2.38% (active)
17,COc1ccc(N/N=C/c2ccc3c(c2)Sc2ccccc2N3C)cc1,57.3%
18,CCC[S@](=O)c1ccc2nc(NC(=O)OC)[nH]c2c1,77.1%
19,COc1ccc2c(O)c(/C=C3\N=Nc4nc(C)ccc43)oc2c1CC1CCNCC1,94.3%
20,COc1cc2c3c(c(=O)oc2cc1OS(=O)(=O)c1ccc(C(F)(F)F)cc1)CCCCC3,107%

row,SMILES,growth
1,N#Cc1cc(-c2ccnc(Nc3ccc(NC(=O)CCl)cc3)n2)ccc1N1CCCC1,-49.2% (active)
2,N=C(N)c1ccc(-c2ccc(-c3ccc(Cl)cc3Cl)o2)nc1,-26.7% (active)
3,COc1ccc(-c2n/c(=C\c3c(O)[nH]c4ccc(OC)cc34)cc3c2=Nc2ccccc2-3)cc1,81%
4,O=[N+]([O-])c1cc([N+](=O)[O-])c(C(F)(F)F)cc1NN=C(c1ccc(O)cc1)c1ccc(O)cc1,103%
5,Cc1nc2ccc(Cl)cn2c1-c1nnc(SCc2ccc([N+](=O)[O-])cc2)o1,109%
6,CCN(CC)CCOCC[C@H]1CC[C@H]2[C@@H]3[C@H](C)Cc4cc(OS(N)(=O)=O)ccc4[C@H]3CC[C@]12C,-74.9% (active)
7,Cc1ccc(C)n1-c1ccccc1-n1c(C)ccc1C,82.2%
8,O=C(CCl)Oc1ccc(-c2ccccc2)c(Br)c1,105%
9,COc1c(O)cc2c(c1CC=C(C)C)OC(=O)c1c(cc(O)c(CC=C(C)C)c1O)O2,31%
10,CCN(CC)CCNC(=O)c1ccc(-c2nc3ccc4[nH]ncc4c3c3c2CCCC3)cc1,67.9%
11,CCCCNC(=O)c1cc([N+](=O)[O-])cc(C2CCCCC2)c1O,19.8%
12,CSC1=C(N)C(=O)c2[nH]cc(CO)c2C1=N,-28.1% (active)
13,O=C(Nc1ccc(Cl)cc1)c1cc(-c2ccc(Cl)cc2)c2sc(=O)[nH]c2n1,-53.7% (active)
14,COc1ccc(C=C2c3ccccc3-c3ccccc32)cc1,23.6%
15,COc1cc2c(c(OC)c1OC)C(=O)/C(=C/c1cc(C)c(O)c(C)c1)S2,13.6%
16,O=C(OCc1ccccc1)n1nnc2ccccc21,111%
17,CCCCCCCCOc1ccc(/C=N/Nc2cc(C)nc3ccc(Br)cc23)cc1,60.4%
18,NS(=O)(=O)c1ccc(-n2nc(-c3ccc(Cl)cc3)ccc2=O)cc1,83.7%
19,CN1CCN(c2nc(NCCNc3ccnc4cc(Cl)ccc34)c3ccccc3n2)CC1,-63.3% (active)
20,COc1cc(OC)c2sc(-c3ccc(-n4cncc4-c4ccc(OC)c(N)c4)cc3)nc2c1,58.4%
